Where “and” joins values, the source holds several entries; their conditions need not be identical. Equal values may be shown once. Hit rate of the full screen: of about 410,000 compounds, about 18,000 (4.4%) were called active. Another 7% or so got no clear call; they are omitted. Cut-off read from the data, not from the text of the source: active = activity change below about -60%; inconclusive = no clear call, values can overlap the other calls; inactive = above about -39%. The list comes from a sample in which actives are over-represented; it also holds similar structures and randomly drawn compounds. More than one record can exist for a structure, and the calls need not agree.
Experiment: qHTS Assay for inhibitors of the human cytomegalovirus (HCMV)
Details: HFF cells, HCMV-luciferase reporter, 72 h; at 57.5 µM; stronger effect = lower value
How it was run: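 Two-dose cell screen: HFF monolayers treated with compounds and infected with luciferase-expressing HCMV at 1 PFU/cell, 72 h at 37C, then lysed for luciferase measurement.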
% is set by controls: 0 for no effect and ±100 for the full control effect.

| Compound | activity change, negative = inhibition |
| --- | --- |
| CCc1ccc(C(=O)NNC(=O)C2CCN(c3ncnc4sc(C)c(C)c34)CC2)cc1 | -65.2% (active) |
| CCn1c(Cc2cccs2)nnc1SCC(=O)c1ccc(C)cc1 | 47.4% (inactive) |
| Cc1oc(C)c2c(=O)cc(-c3ccc4c(c3)OCO4)cc(OC(=O)c3ccc(Cl)cc3)c12 | 8.11% (inactive) |
| Cc1oc(-c2ccccc2F)nc1CN1CCC(C(=O)NCCc2ccc(Cl)cc2)CC1 | 0.215% (inactive) |
| Cn1c(CN2CCOCC2)nc2cc(NC(=O)c3ccc(Cl)cc3)ccc21 | -84.5% (active) |
| Cn1c(Cc2cccc3ccccc23)nnc1SCC(=O)N1CCN(c2cccc(Cl)c2)CC1 | -71.4% (active) |
| COc1cc(OC)c(C(=O)NC2CC(C)(C)NC(C)(C)C2)cc1OC | 37.1% (inactive) |
| O=C(CCCN1C(=O)/C(=C/c2ccccc2)SC1=S)Nc1ccc(O)cc1 | -85.4% (active) |
| Cc1ccc(Cl)cc1N1CCN(C(=O)C2CCC(CNS(=O)(=O)c3cccs3)CC2)CC1 (stereo not drawn) | -25.7% (inactive) |
| Cc1cc2c(cc1C)N1C(=O)c3cc4ccccc4cc3NC(=O)C1C(=O)N2 (stereo not drawn) | -73.2% (active) |
| COc1ccc(S(=O)(=O)Nc2cc(C)on2)cc1NC(C)=O | 61.3% (inactive) |
| COc1cccc(CN2CCc3nc(SCC(=O)Nc4ccccc4)[nH]c(=O)c3C2)c1 | 4.11% (inactive) |
| COc1ccc(CCNC(=O)CC2SC(=Nc3cc(C)cc(C)c3)NC2=O)cc1OC (stereo not drawn) | 37.9% (inactive) |
| O=S(=O)(Nc1ncnc2sccc12)c1cccc(F)c1 | 30.2% (inactive) |
| O=C(NCC(F)(F)F)c1ccc(S(=O)(=O)NCCc2ccc3c(c2)OCCO3)cc1 | -6.01% (inactive) |
| CCOC(=O)c1c(C)oc2nc(C)nc(N3CCN(c4ccc(OC)cc4)CC3)c12 | -14.4% (inactive) |
| Cc1ccc(NC(=O)c2ccc(CSc3ncnc4nc[nH]c34)cc2)c(C)c1 | -37% (inactive) |
| COc1ccccc1N(C)S(=O)(=O)c1ccc(C(=O)NC2CCCCCC2)cc1 | -30.1% (inactive) |
| Cn1nnc2c(N3CCN(c4ccccc4)CC3)ncnc21 | -1.12% (inactive) |
| CCOc1ccc2c(=O)c(-c3ccc4c(c3)OCCCO4)c(C)oc2c1 | 20.1% (inactive) |
| Cc1ccc(CNC(=O)CCNS(=O)(=O)c2ccc3c(c2)oc(=O)n3C)cc1 | -1.91% (inactive) |
| CCOC(=O)C(=Cc1ccccc1OC)C(=O)OCC | -65.2% (active) |

| Compound | activity change, negative = inhibition |
| --- | --- |
| COc1ccccc1C(c1nnnn1C(C)(C)C)N1CCN(Cc2ccccc2)CC1 (stereo not drawn) | -19.3% (inactive) |
| COc1ccc(CCNC(=O)C(=O)NCC(c2ccco2)S(=O)(=O)c2cccs2)cc1OC (stereo not drawn) | 0.563% (inactive) |
| COc1ccc(S(=O)(=O)c2c(Nc3ccc(C)cc3)sc(C(=O)c3ccc(C)cc3)c2N)cc1 | -10.2% (inactive) |
| Cc1nc(-c2ccccc2C(C)C)nc(NCc2ccc(-c3cccnc3)cc2)c1C | 28% (inactive) |
| O=C(CN1CCN(S(=O)(=O)c2ccc3ccccc3c2)CC1)NC(=O)NC1CCCCC1 | -4.61% (inactive) |
| COc1cc2c(cc1OC)C(c1cccc([N+](=O)[O-])c1)=NCC2 | 54.4% (inactive) |
| CN(C)CCNC(=O)c1ccc(Cl)c2cc3ccccc3nc12 | -98.5% (active) |
| Cc1ccc(C(=O)NC2CCCC(C)C2C)cc1S(=O)(=O)N1CCCCC1 (stereo not drawn) | -22.8% (inactive) |
| CC(C)c1ccc(S(=O)(=O)N2CCN(C(=O)c3ccc(N4CCCC4)c([N+](=O)[O-])c3)CC2)cc1 | -16.3% (inactive) |
| C=CCOC(=O)C1=C[C@@H](c2ccccc2)C[C@@H](OCc2ccc(CO)cc2)O1 | -2.26% (inactive) |
| CCOc1ccc(-n2c(SCC(=O)NCc3ccccc3)nc3n[nH]c(C)c3c2=N)cc1 | 35.6% (inactive) |
| CCC(=O)NC(NCC1CCCO1)C(Cl)(Cl)Cl (stereo not drawn) | -10.5% (inactive) |
| Cc1[nH]c2ccccc2c1[N+](=O)[O-] | 6.63% (inactive) |
| COc1ccccc1C(=O)NC(=S)NC12CC3CC(CC(C3)C1)C2 | -36.1% (inactive) |
| COc1ccc(CCC(=O)N2CCN(S(=O)(=O)c3ccc(OC)cc3)CC2)cc1 | -31.5% (inactive) |
| CCN1CCN(C(c2ccc(C)cc2)c2c(O)cc(C)n(Cc3ccco3)c2=O)CC1 (stereo not drawn) | 25% (inactive) |
| Cc1nnc(C)n1-c1ccc(C(=O)Nc2cccc(Br)c2)cc1 | 33.2% (inactive) |
| O=C(NC(Nc1nc2ccc([N+](=O)[O-])cc2s1)(C(F)(F)F)C(F)(F)F)c1ccccc1 | -103% (active) |
| CCCCOc1ccc(Cl)cc1CSc1nncn1N | -20.2% (inactive) |
| Cc1cccc(C(=O)Nc2ccc(S(=O)(=O)N3CCCCC3c3cccnc3)cc2)c1 (stereo not drawn) | -34.9% (inactive) |
| COc1ccc(Br)cc1CNC(=O)c1cc(=O)[nH]c2ccc(S(=O)(=O)N3CCCC3)cc12 | 37.6% (inactive) |
| COc1ccc(NC(=O)C2Cc3c(-c4ccc(Cl)cc4)ccnc3O2)cc1 (stereo not drawn) | -3.46% (inactive) |

| Compound | activity change, negative = inhibition |
| --- | --- |
| Brc1ccc(-c2n(-c3ccccn3)c3ccccc3[n+]2-c2ccccn2)cc1 | -11.9% (inactive) |
| CCOC(=O)c1cc2c(=O)n3ccccc3nc2n(CC(C)C)c1=NC(=O)c1c(-c2c(F)cccc2Cl)noc1C | -12.3% (inactive) and -65.2% (active) |
| N#Cc1cccc(NC(=O)N[C@H]2CC[C@@]34CCCN3C(=O)CCC[C@H]4C2Cc2ccccc2)c1 (stereo partly drawn) | 0.85% (inactive) |
| Cc1cccc(N2CCN(c3c(CN4CCCC4)c(=O)oc4ccccc34)CC2)c1C | 21.8% (inactive) |
| O=C(NNS(=O)(=O)c1ccc(Cl)cc1)C1CCN(Cc2ccccc2)CC1 | 14.7% (inactive) |
| COc1ccc(-c2cc(C(F)(F)F)nc(S(C)(=O)=O)n2)cc1OC | -98.2% (active) |
| Cc1ccc(C)c(S(=O)(=O)N(C)c2ccc(OC(=O)C3CCN(C(=O)c4ccc(F)cc4)CC3)cc2)c1 | -83.9% (active) |
| O=C(Cn1nc(Cc2cccnc2)c2ccccc2c1=O)NCC1CCCO1 (stereo not drawn) | -1.61% (inactive) |
| C#CCN(C[C@@H]1[C@@H](OC(=O)NC2CC2)[C@@H](OC(=O)NC2CC2)Cn2c(=O)ccc(=O)n21)S(=O)(=O)c1ccc(C)cc1 | -96.3% (active) |
| COc1ccc(CNc2nc(-c3ccc(Cl)cc3)nn2C(=O)c2ccccc2)cc1 | 1.03% (inactive) |
| COc1ccc(NC(=O)CCN2CCN(CCO)CC2)cc1 | 0.59% (inactive) |
| COc1ccc(-c2nn(CC(=O)NC3CCCC3)c3c2cnc2ccc(F)cc23)cc1 | 35.7% (inactive) |
| Cc1cc(C)cc(OCC(=O)Nc2nc(-c3ccc(F)cc3)ns2)c1 | 150% (inactive) |
| COc1ccccc1Cc1c(-c2ccc(Cl)cc2)nc2ccc(Cl)cn12 | 13.1% (inactive) |
| CCn1c(SCC(=O)NC2CC2)nnc1-c1ccccn1 | -72.6% (active) |
| Cc1ccc(Cn2c(=O)n(Cc3nc(-c4ccccc4)no3)c(=O)c3cc4c(cc32)OCO4)cc1 | -3.37% (inactive) |
| CC(=O)Nc1ccc(NC(=O)COC(=O)C2CCC(C(C)(C)C)CC2)cc1 (stereo not drawn) | -11.6% (inactive) |
| COc1ccc(-c2nnc(SC(=O)N3c4ccccc4Sc4ccccc43)o2)cc1 | 10.6% (inactive) |
| O=c1cc(COc2cccc(C(F)(F)F)c2)nc2sc3c(n12)CCCC3 | -0.855% (inactive) |
| COC(=O)c1cnc(Nc2cc(C)ccc2OC)c2ccccc12 | -31.5% (inactive) |
| COc1ccc(-c2cc(C(=O)NCc3cc(OC)c(OC)c(OC)c3)[nH]n2)cc1 | 3.93% (inactive) |
| O=C(CSc1nc(=O)n(Cc2cccnc2)c2c1CCC2)Nc1ccc(F)cc1F | -15.2% (inactive) |

| Compound | activity change, negative = inhibition |
| --- | --- |
| CS(=O)(=O)N1CCc2nc(-c3ccccc3)sc2C1 | 154% (inactive) |
| Cc1cc(-c2ccccc2)n2nc(-c3ccccc3)cc2n1 | -2.35% (inactive) |
| CCOC(=O)CNC(=O)CSc1ccc2nnc(-c3cccnc3)n2n1 | 49.6% (inactive) |
| C/C(=N/NC(=O)c1ccc(Br)o1)c1ccc(C)o1 | 80.2% (inactive) |
| CCOC(=O)C(O)(c1ccc(NC(=O)c2ccco2)c(OC)c1)C(F)(F)F (stereo not drawn) | 8.29% (inactive) |
| CCn1c2ccccc2c2cc(CN3CCN(Cc4cccc(Cl)c4)CC3)ccc21 | -0.564% (inactive) |
| O=C(COC(=O)CCc1nc2ccccc2c(=O)[nH]1)Nc1ccc(N2CCOCC2)cc1 | -20.5% (inactive) |
| C=CCNCCCCOc1ccccc1 | 16.3% (inactive) |
| COc1ccc(C)cc1N(C)C(=O)c1c(C)oc2ncnc(N3CCOCC3)c12 | -37.3% (inactive) |
| CCn1nnc(NC(=O)c2cc(Cl)c(OC)c(Cl)c2)n1 | 16.3% (inactive) |
| CCc1nc(-c2cc(S(=O)(=O)N3CCN(c4ccc(OC)cc4)CC3)ccc2OC)no1 | 48.2% (inactive) |
| Cc1nc(NC(=O)CN(C)S(=O)(=O)c2ccc(Cl)cc2)sc1C | 12.3% (inactive) |
| Cc1ccc(C(=O)Nc2ccc(OCc3cc(=O)n4c(C)csc4n3)cc2)cc1 | 13.5% (inactive) |
| Cc1ccc(CN2CCNC(=O)C2CC(=O)NCc2csc(C(C)C)n2)cc1 (stereo not drawn) | 6.06% (inactive) |
| CN(C(=O)CCN1C(=O)/C(=C/c2ccccc2F)SC1=S)C1CCS(=O)(=O)C1 (stereo not drawn) | -63.4% (active) |
| Cc1cccc(C)c1NC(=O)C1CCCN1C(=O)OC(C)(C)C (stereo not drawn) | -2.93% (inactive) |
| COc1ccccc1Nc1cc(C(=O)NCCCN(C)C2CCCCC2)c2ccccc2n1 | -98.1% (active) |
| CCOC(=O)C1CCCN(C(=O)c2sc3nc(C)nc(N4CCOCC4)c3c2C)C1 (stereo not drawn) | -14% (inactive) |
| C/C(=N\NC(=O)Cc1ccc(Cl)cc1)c1ccccn1 | -98.9% (active) |
| Cc1ccc(NC(=O)c2ccc(Cl)nc2)cc1S(=O)(=O)N1CCOCC1 | -8.05% (inactive) |
| CN(Cc1ccccc1)C(=O)c1cn(C)c2ccc(S(=O)(=O)N3CCCCC3)cc2c1=O | -4.78% (inactive) |
| Cc1cc(NC(=O)C(C)SCC(=O)Nc2cccc(S(=O)(=O)N3CCCCCC3)c2)no1 (stereo not drawn) | -103% (active) |

— PubChem BioAssay AID1259415 (National Center for Advancing Translational Sciences (NCATS), 2018)
